Binding signal data for 14 sequences are collected here from paper PMC8384837, “Expanding the binding specificity for RNA recognition by a PUF domain”.

Numbering of substitutions follows the chain as printed.

Holding throughout (test): yeast three-hybrid, YBZ-1, SC-Leu-His + 0.5 mM 3-AT, 4 days
Holding throughout (conditions): tags: N-Gal4 AD-HA kept; label: inside an RPR1-promoter hybrid RNA with tandem MS2 sites; ssRNA

In one assay the target is PUM1 PUF domain R5-DWV (Homo sapiens, UniProt Q14671 828-1176, C1007D;R1008W;Q1011V). The method in brief: (§1)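 Matching RNA elements and Pumilio-1 PUF domain libraries, randomized at the three base-contacting residues of every repeat, were co-expressed from a centromeric plasmid in strain YBZ-1 (LexA–MS2 coat fusion, HIS3 reporter). The repeat regions were PCR-amplified and Illumina-sequenced from cells grown four days on SC-Leu (input) or SC-Leu-His + 0.5 mM 3-AT (selection). The interaction score is the log change in variant frequency from input to selection. It is computed in log2, with a pseudocount of 1 for absent variants.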

A further assay deals with PUM1 PUF domain R5-AGR (Homo sapiens, UniProt Q14671 828-1176, C1007A;R1008G;Q1011R). The method in brief:
as §1

The target in another assay is PUM1 PUF domain R3-FWG (Homo sapiens, UniProt Q14671 828-1176, C935F;R936W;Q939G). The method, boiled down: as §1
The target in another assay is PUM1 PUF domain R3-YRR (Homo sapiens, UniProt Q14671 828-1176, C935Y;Q939R). The method in brief: as §1
Another assay concerns the target PUM1 PUF domain R3-LNG (Homo sapiens, UniProt Q14671 828-1176, C935L;R936N;Q939G). The method, boiled down: as §1
The target of another assay is PUM1 PUF domain R4-GCG (Homo sapiens, UniProt Q14671 828-1176, N971G;H972C;Q975G). The method, boiled down: as §1
The target in another assay is PUM1 PUF domain R4-SHP (Homo sapiens, UniProt Q14671 828-1176, N971S;Q975P). The method, boiled down:
as §1

Another assay concerns the target PUM1 PUF domain R4-SRY (Homo sapiens, UniProt Q14671 828-1176, N971S;H972R;Q975Y). The method in brief: as §1
For the next assay, the target named is T1, PUM1 PUF domain R6-CFH (Homo sapiens, UniProt Q14671 828-1176, N1043C;Y1044F;Q1047H).
T1 sequence: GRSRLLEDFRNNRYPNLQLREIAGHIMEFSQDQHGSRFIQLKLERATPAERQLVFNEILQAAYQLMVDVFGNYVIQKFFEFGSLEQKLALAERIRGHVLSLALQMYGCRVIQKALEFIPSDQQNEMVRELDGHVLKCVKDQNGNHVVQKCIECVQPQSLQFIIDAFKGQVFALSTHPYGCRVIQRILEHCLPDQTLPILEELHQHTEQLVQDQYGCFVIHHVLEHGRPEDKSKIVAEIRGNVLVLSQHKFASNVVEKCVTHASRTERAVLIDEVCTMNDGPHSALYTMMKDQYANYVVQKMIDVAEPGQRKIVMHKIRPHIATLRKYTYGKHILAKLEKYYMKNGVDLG
The method, boiled down: as §1

For another assay, the target named is PUM1 PUF domain R2-ARP (Homo sapiens, UniProt Q14671 828-1176, N899A;Y900R;Q903P). The method, boiled down:
as §1

Another assay concerns the target PUM1 PUF domain R7-QFY (Homo sapiens, UniProt Q14671 828-1176, S1079Q;N1080F;E1083Y). The method in brief:
as §1

The target in the next assay is PUM1 PUF domain R1-KGN (Homo sapiens, UniProt Q14671 828-1176, S863K;R864G;Q867N). The method in brief: as §1
A further assay concerns the target PUM1 PUF domain R7-NRR (Homo sapiens, UniProt Q14671 828-1176, S1079N;N1080R;E1083R). The method in brief:
as §1

The target of another assay is T2, PUM1 PUF domain R6-LYG (Homo sapiens, UniProt Q14671 828-1176, N1043L;Q1047G).
T2 sequence: T1 sequence with C216L, F217Y, H220G
The method in brief:
as §1

In a further assay the target is PUM1 PUF domain R3-DRQ (Homo sapiens, UniProt Q14671 828-1176, C935D). The method, boiled down:
as §1

The target of another assay is PUM1 PUF domain R8-PWR (Homo sapiens, UniProt Q14671 828-1176, N1122P;Y1123W;Q1126R). The method, boiled down:
as §1

In a further assay the target is PUM1 PUF domain R8-CFK (Homo sapiens, UniProt Q14671 828-1176, N1122C;Y1123F;Q1126K). The method in brief: as §1
The target in a further assay is PUM1 PUF domain R8-KHY (Homo sapiens, UniProt Q14671 828-1176, N1122K;Y1123H;Q1126Y). The method in brief: as §1
The target of the next assay is PUM1 PUF domain R3-SCD (Homo sapiens, UniProt Q14671 828-1176, C935S;R936C;Q939D). The method in brief:
as §1

For the next assay, the target named is PUM1 PUF domain R3-FRC (Homo sapiens, UniProt Q14671 828-1176, C935F;Q939C). The method, boiled down: as §1

In the case of “GGCUAGAACUAGUGGAUCCCCCGGCGCCCGGCGGCUCGAGCCCGGGUAAGUGUGAAUAGUCUGCAUGCCGCCGGGCGCCAUGCCUGCAGGUCGACUCUAGAAAACAUG”, the binding signal with PUM1 PUF domain R5-DWV was 3.79 log2 enrichment (interaction score).
Turning to “GGCUAGAACUAGUGGAUCCCCCGGCGCCCGGCGGCUCGAGCCCGGGUAAGUGUUAAUAGUCUGCAUGCCGCCGGGCGCCAUGCCUGCAGGUCGACUCUAGAAAACAUG”, the binding signal with PUM1 PUF domain R5-AGR was 0.84 log2 enrichment (interaction score).
On to “GGCUAGAACUAGUGGAUCCCCCGGCGCCCGGCGGCUCGAGCCCGGGUAAGUGUAAUUAGUCUGCAUGCCGCCGGGCGCCAUGCCUGCAGGUCGACUCUAGAAAACAUG”, for which the binding signal with PUM1 PUF domain R3-FWG is 4.85 log2 enrichment (interaction score); in the assay with PUM1 PUF domain R3-YRR it was 0.22 log2 enrichment (interaction score); with PUM1 PUF domain R3-LNG, 1.7 log2 enrichment (interaction score).
Turning to “GGCUAGAACUAGUGGAUCCCCCGGCGCCCGGCGGCUCGAGCCCGGGUAAGUGUACAUAGUCUGCAUGCCGCCGGGCGCCAUGCCUGCAGGUCGACUCUAGAAAACAUG”, the binding signal with PUM1 PUF domain R4-GCG is 1.07 log2 enrichment (interaction score); with PUM1 PUF domain R4-SHP, 5.25 log2 enrichment (interaction score).
On to “GGCUAGAACUAGUGGAUCCCCCGGCGCCCGGCGGCUCGAGCCCGGGUAAGUGUAUAUAGUCUGCAUGCCGCCGGGCGCCAUGCCUGCAGGUCGACUCUAGAAAACAUG”, for which the binding signal was 2.61 log2 enrichment (interaction score) in the assay with PUM1 PUF domain R4-GCG, 0.46 log2 enrichment (interaction score) with PUM1 PUF domain R4-SRY and 5.36 log2 enrichment (interaction score) in the assay with PUM1 PUF domain R4-SHP.
Turning to “GGCUAGAACUAGUGGAUCCCCCGGCGCCCGGCGGCUCGAGCCCGGGUAAGUGUCAAUAGUCUGCAUGCCGCCGGGCGCCAUGCCUGCAGGUCGACUCUAGAAAACAUG”, in the assay with PUM1 PUF domain R5-AGR, the binding signal is 3.47 log2 enrichment (interaction score).
In the case of “GGCUAGAACUAGUGGAUCCCCCGGCGCCCGGCGGCUCGAGCCCGGGUAAGUGAAAAUAGUCUGCAUGCCGCCGGGCGCCAUGCCUGCAGGUCGACUCUAGAAAACAUG”, in the assay with PUM1 PUF domain R6-CFH, the binding signal is 4.34 log2 enrichment (interaction score).
For the sequence “GGCUAGAACUAGUGGAUCCCCCGGCGCCCGGCGGCUCGAGCCCGGGUAAGUGUAAAAAGUCUGCAUGCCGCCGGGCGCCAUGCCUGCAGGUCGACUCUAGAAAACAUG”, the binding signal with PUM1 PUF domain R2-ARP was 4.42 log2 enrichment (interaction score).
As for “GGCUAGAACUAGUGGAUCCCCCGGCGCCCGGCGGCUCGAGCCCGGGUAAGUUUAAAUAGUCUGCAUGCCGCCGGGCGCCAUGCCUGCAGGUCGACUCUAGAAAACAUG”, the binding signal in the assay with PUM1 PUF domain R7-QFY was 2.24 log2 enrichment (interaction score).
As for “GGCUAGAACUAGUGGAUCCCCCGGCGCCCGGCGGCUCGAGCCCGGGUAAGUGUAAAUUGUCUGCAUGCCGCCGGGCGCCAUGCCUGCAGGUCGACUCUAGAAAACAUG”, the binding signal with PUM1 PUF domain R1-KGN was 4.31 log2 enrichment (interaction score).
Take “GGCUAGAACUAGUGGAUCCCCCGGCGCCCGGCGGCUCGAGCCCGGGUAAGUCUAAAUAGUCUGCAUGCCGCCGGGCGCCAUGCCUGCAGGUCGACUCUAGAAAACAUG”: the binding signal with PUM1 PUF domain R7-NRR is 4.05 log2 enrichment (interaction score).
For the sequence “GGCUAGAACUAGUGGAUCCCCCGGCGCCCGGCGGCUCGAGCCCGGGUAAGUGUAAAUAGUCUGCAUGCCGCCGGGCGCCAUGCCUGCAGGUCGACUCUAGAAAACAUG”, the binding signal with PUM1 PUF domain R6-LYG was 4.49 log2 enrichment (interaction score); with PUM1 PUF domain R5-DWV, 2.8 log2 enrichment (interaction score); with PUM1 PUF domain R4-GCG, 2.71 log2 enrichment (interaction score); in the assay with PUM1 PUF domain R5-AGR, 0.53 log2 enrichment (interaction score); with PUM1 PUF domain R7-QFY it was 4.21 log2 enrichment (interaction score); in the assay with PUM1 PUF domain R3-FWG it was 4.7 log2 enrichment (interaction score). Further, the binding signal with PUM1 PUF domain R6-CFH is 2.76 log2 enrichment (interaction score); with PUM1 PUF domain R3-DRQ it was 4.43 log2 enrichment (interaction score); in the assay with PUM1 PUF domain R4-SRY it was 5.27 log2 enrichment (interaction score); with PUM1 PUF domain R8-PWR, 4.27 log2 enrichment (interaction score).
In the case of “GGCUAGAACUAGUGGAUCCCCCGGCGCCCGGCGGCUCGAGCCCGGGUAAGCGUAAAUAGUCUGCAUGCCGCCGGGCGCCAUGCCUGCAGGUCGACUCUAGAAAACAUG”, the binding signal is 4.21 log2 enrichment (interaction score) with PUM1 PUF domain R8-CFK, 4.3 log2 enrichment (interaction score) with PUM1 PUF domain R8-PWR and 4.22 log2 enrichment (interaction score) with PUM1 PUF domain R8-KHY.
On to “GGCUAGAACUAGUGGAUCCCCCGGCGCCCGGCGGCUCGAGCCCGGGUAAGUGUAAGUAGUCUGCAUGCCGCCGGGCGCCAUGCCUGCAGGUCGACUCUAGAAAACAUG”, for which the binding signal in the assay with PUM1 PUF domain R3-FWG was 7.02 log2 enrichment (interaction score); with PUM1 PUF domain R3-YRR, 4.01 log2 enrichment (interaction score); with PUM1 PUF domain R3-SCD, 5.61 log2 enrichment (interaction score); with PUM1 PUF domain R3-LNG it was 3.21 log2 enrichment (interaction score); in the assay with PUM1 PUF domain R3-FRC, 4.65 log2 enrichment (interaction score).
